Screening data deposited in PubChem by NMMLSC.
HRas wt GTP – human HRas wildtype GTP binding, change in either direction; 190,000 tested, 0.14% active; GST-Ras wt beads, Bodipy-FL-GTP binding, flow cytometry; actives lie on both sides; P01112; GTP binding activity, % at 10 µM;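 active = GTP binding activity at least 20% away from the 100% baseline, either lowered as inhibitor or raised as activator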
Target sequence (P01112 whole entry, looked up): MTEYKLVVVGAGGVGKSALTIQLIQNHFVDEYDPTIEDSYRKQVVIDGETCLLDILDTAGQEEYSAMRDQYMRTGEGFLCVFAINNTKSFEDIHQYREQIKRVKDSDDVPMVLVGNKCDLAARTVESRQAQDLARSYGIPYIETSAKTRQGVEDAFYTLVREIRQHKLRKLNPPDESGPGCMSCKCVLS
Rac1 wt GTP bind – human Rac1 wildtype GTP binding, inhibitors and activators; GST-Rac1 beads, fluorescent GTP binding, flow cytometry; actives lie on both sides; 0 = cold GTP competed, 100 = untreated; P63000; GTP binding activity (% of control), % at 10 µM; 190,000 tested, 0.27% active;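 active = GTP binding activity at least 20 points away from the 100% control level, either lower or higher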
Cdc42 wt GTP – changes GTP binding to wildtype human Cdc42 | GST-Cdc42 beads, Bodipy-GTP binding, flow cytometry; actives lie on both sides | AID 761 | percent activity (GTP binding), % at 10 µM | 190,000 tested, 0.2% active;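 active = percent activity GTP binding at least 20 points away from the 100% baseline, either down as inhibitor or up as activator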;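 also: median bead fluorescence of bound Bodipy-FL-GTP at 100 nM; below 100% means less GTP binding so inhibitor and above means activator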
Target sequence (P60953 whole entry, looked up): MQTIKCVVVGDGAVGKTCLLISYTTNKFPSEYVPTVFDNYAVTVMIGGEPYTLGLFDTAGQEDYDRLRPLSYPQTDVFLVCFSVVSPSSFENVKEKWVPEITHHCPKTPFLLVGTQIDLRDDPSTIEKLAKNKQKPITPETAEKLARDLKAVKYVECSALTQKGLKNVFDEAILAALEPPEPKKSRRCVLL
Rab2A wt mod – changes GTP binding to wildtype dog Rab2A, up or down. GST-Rab2 wt beads, Bodipy-GTP binding, flow cytometry. 190,000 tested, 0.19% active. GTP binding activity, % at 10 µM;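 active = GTP binding activity at least 20 points away from 100%, either lowered or raised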
Rac1 mut GTP – human Rac1 activated mutant GTP binding change; P63000; GST-Rac1 activated beads, fluorescent GTP binding, flow cytometry; actives lie on both sides; 100% means binding = to untreated wells; percent activity (GTP binding), % at 10 µM; 190,000 tested, 0.11% active;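 active = GTP binding at least 20 percentage points away from the 100% baseline, in either direction, so actives lie on both sides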
Rab7 wt modul – modulators of GTP binding to dog Rab7 wildtype GTPase; GTP binding activity (percent of control), % at 10 µM; 190,000 tested, 0.055% active; GST-Rab7 beads, fluorescent GTP binding, flow cytometry; actives lie on both sides; untreated = 100%, excess cold GTP = 0%; AID 758;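 active = fluorescent GTP binding to Rab7 beads changed by at least 20 points from the 100% baseline, either direction, mostly lower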;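 also: median green fluorescence of bound Bodipy-FL-GTP per Rab7 bead population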
Of the large screens only hits and unclear results are named; the others gave an inactive call; [ ] = dose if it differs, or a comment. Compounds with a hit are over-represented: about 0.4% of the library has one in this group of screens.

N#Cc1ccc2ccn(CC(=O)N3CCCc4ccccc43)c2c1	Rac1 wt GTP bind 129[activator]
Cc1cc(C)c(S(C)(=O)=O)c(Oc2ccc(C(C)(C)C)cc2)n1	none
CC(=O)c1cc2c(cc1NC(=O)c1cccc(S(=O)(=O)N3CCN(C)CC3)c1)OCO2	Rac1 wt GTP bind 78.0
c1cc2c(c(NCc3ccncc3)c1)CCCC2	none
CCCS(=O)(=O)c1nnnn1-c1cccc(OC)c1	Rac1 mut GTP 78.0
CC(C)C1NC(=S)N(Cc2ccccc2)C1=O (configuration not stated)	none
COc1ccc(N/C=C/c2nc(SC)nnc2C)cc1	HRas wt GTP 69.0, Rac1 wt GTP bind 64.0, Cdc42 wt GTP 67.0, Rab2A wt mod 66.0
O=C(C1CCCN(Cc2cccc(F)c2)C1)N1CCCCC1 (configuration not stated)	none
O=c1cc(CN2CCN(S(=O)(=O)c3ccc4c(c3)OCCO4)CC2)c2ccc(O)cc2o1	none
CC(Sc1nnc(NC2CCCCC2)s1)C(=O)Nc1ccc2c(c1)C(=O)c1ccccc1C2=O (configuration not stated)	Rac1 wt GTP bind 75, Rab2A wt mod 77
Cc1ccc(C)c(OCCn2cc(/C=C(\C#N)C(=O)NCc3ccco3)c3ccccc32)c1	none
O=C(O)c1ccccc1OCc1ccccc1Br	HRas wt GTP 122.0[activator], Rac1 wt GTP bind 142.0[activator], Cdc42 wt GTP 139.0[activator], Rab2A wt mod 129.0[activator], Rac1 mut GTP 126.0[activator], Rab7 wt modul 120.0[activator]
CCOc1cccc(CN2CCN(CCc3ccccc3)C(CCO)C2)c1O (configuration not stated)	none
CC/C(O)=C(/C#N)c1nnc2n1CCCCC2	none
O=C(COC(=O)/C=C/c1cccs1)Nc1ccc2ccccc2c1	Rac1 wt GTP bind 74.0, Cdc42 wt GTP 73.0, Rab2A wt mod 76.0, Rac1 mut GTP 76.0
CC(C)NC(=S)N=Nc1c(O)[nH]c2ccc([N+](=O)[O-])cc12	HRas wt GTP 72.0, Rac1 wt GTP bind 62.0, Cdc42 wt GTP 68.0, Rab2A wt mod 68.0
O=C1C(NS(=O)(=O)c2ccc(Cl)cc2)=C(N2CCCCC2)C(=O)c2ccccc21	none
Cn1c(SCc2nnc(-c3ccccc3)o2)nc2ccccc21	none
O=C(O)c1cc(-c2ccc(/C=C3\NC(=O)N(c4ccc(Cl)cc4)C3=O)o2)ccc1Cl	Rac1 wt GTP bind 74, Cdc42 wt GTP 74, Rac1 mut GTP 77
O=C(O)COc1ccccc1/C=N/NC(=O)c1cccc(S(=O)(=O)Nc2cccc(Cl)c2)c1	Rac1 wt GTP bind 75
O=C(CCNS(=O)(=O)c1cccc2nsnc12)N1CCN(c2ccccn2)CC1	Rac1 wt GTP bind 138.0[activator], Cdc42 wt GTP 122.0[activator]
CCN1/C(=C\C=C2\C(=O)N(c3ccccc3)C(=S)N2C)Sc2ccccc21	HRas wt GTP 78
COc1ccc(NCc2nnc(SCC(=O)NNC(=O)c3ccc(C)cc3)n2C)cc1	none
O=S1(=O)N=C(N(CCO)/N=C/c2ccncc2)c2ccccc21	HRas wt GTP 67, Rac1 wt GTP bind 56, Cdc42 wt GTP 64, Rab2A wt mod 66, Rac1 mut GTP 76
O=C(c1ccccc1SCc1ccccc1)N1CCOCC1	none
O=C(N/N=C/c1cccc(O)c1)c1ccc(COc2ccc3c(c2)CCC3)o1	none
Cc1ccc(Sc2ncccc2C(=O)O)c(C)c1	HRas wt GTP 123.0[activator], Rac1 wt GTP bind 135.0[activator], Cdc42 wt GTP 126.0[activator], Rab2A wt mod 124.0[activator], Rac1 mut GTP 127.0[activator]
Cc1cc(NS(=O)(=O)c2ccc(Nc3nc(-c4ccc(C)c(C)c4)cs3)cc2)no1	none
CC(CN1CCOCC1)OC(=O)Cc1ccc(Cl)cc1 (configuration not stated)	none
CCn1c2ccccc2c2nc3cc(C(=O)O)ccc3nc21	Rac1 wt GTP bind 77
Cc1cccc(C(=O)Nc2cc(OCc3cccc(F)c3)c(Cl)cc2Cl)c1	none
O=C(Nn1c(O)c(C=C2N=c3ccccc3=N2)sc1=S)c1ccc(Cl)cc1	none
CC(C)c1nc2oc3c(=O)[nH]cnc3c2c2c1CCC2	HRas wt GTP 74, Rac1 wt GTP bind 79, Cdc42 wt GTP 70, Rab2A wt mod 73
O=C(O)C1=C[C@H](c2ccc(Br)cc2)C[C@H](OCc2ccc(CO)cc2)O1	HRas wt GTP 78, Rac1 wt GTP bind 75, Cdc42 wt GTP 71, Rab2A wt mod 74, Rac1 mut GTP 69
Cc1ccc(-c2csc3nc(C)n(N)c(=O)c23)cc1	none
CCN1C(c2ccccc2)=C(c2ccccc2)S/C1=C/C=C1\SC(=S)N(C)C1=O	HRas wt GTP 66.0, Rac1 wt GTP bind 71.0, Cdc42 wt GTP 67.0, Rab2A wt mod 71.0, Rac1 mut GTP 69.0, Rab7 wt modul 72.0
Cc1ccccc1OCCn1cc(C(=O)O)c2ccccc21	HRas wt GTP 124[activator], Rac1 wt GTP bind 151[activator], Cdc42 wt GTP 123[activator], Rab2A wt mod 126[activator], Rac1 mut GTP 128[activator], Rab7 wt modul 122[activator]
COc1ccc(OCC(=O)Nc2nonc2NC(=O)COc2ccc(OC)cc2)cc1	Rac1 wt GTP bind 79.0
Cc1cccc(Cc2c(C)nc3nc(SCC(=O)O)nn3c2C)c1	HRas wt GTP 78.0, Rac1 wt GTP bind 72.0, Cdc42 wt GTP 66.0, Rab2A wt mod 74.0, Rac1 mut GTP 68.0
O=C1NN(c2ccccc2)C(=O)/C1=C/c1ccc(-c2ccc(Cl)c(C(=O)O)c2)o1	none
COc1ccc(/C=C2\SC(=S)N(CCCC(=O)NNC(=O)c3ccccc3O)C2=O)cc1	Rac1 wt GTP bind 79.0, Cdc42 wt GTP 78.0
CC(C)Cc1nc2oc3c(Cl)ncnc3c2c2c1CCC2	none
CCCCC(=O)Nc1sc2c(c1C#N)CC(C)(C)OC2	none
COc1ccc(OC)c(Nc2nc(-c3sc(N)nc3C)cs2)c1	HRas wt GTP 79, Rac1 wt GTP bind 79, Cdc42 wt GTP 77
CC(=O)Nc1ccc(Nc2ccc3c4c(cc(=O)n3C)-c3ccccc3C(=O)c24)cc1	Rac1 wt GTP bind 77
CC(=O)Nc1ccc(-c2ccc3nnc(C)n3n2)cc1	none
S=c1[nH]nc(-c2ccco2)n1-c1ccccc1Cl	Rac1 wt GTP bind 77, Cdc42 wt GTP 79, Rac1 mut GTP 79
COc1cc2[nH]c(=S)nc(NC3CCCCCC3)c2cc1OC	HRas wt GTP 66.0, Rac1 wt GTP bind 60.0, Cdc42 wt GTP 69.0, Rab2A wt mod 69.0
CCOc1cccc(NC(=O)C2CC(=O)N(C)C(=Nc3cccc(F)c3)S2)c1 (configuration not stated)	none
COc1ccc(/C=C2/N=C(SCC(=O)Nc3cc(C)on3)N(c3ccccc3)C2=O)cc1	Rac1 wt GTP bind 77.0
CN(NC(=O)CN1C(=O)c2ccccc2C1=O)C1=NS(=O)(=O)c2ccccc21	none
COc1ccc(OC)c(S(=O)(=O)Nc2ccc(O)c(Sc3ncn[nH]3)c2)c1	HRas wt GTP 39, Rac1 wt GTP bind 31, Cdc42 wt GTP 36, Rab2A wt mod 35, Rac1 mut GTP 36, Rab7 wt modul 21
CNc1nc(N)c(C(=O)C(C)(C)C)s1	none
Cc1cc(NS(=O)(=O)c2ccc(Nc3nc(-c4sc(N)nc4C)cs3)cc2)no1	HRas wt GTP 78, Rab2A wt mod 75
COc1cc(/C=N/NC(=O)C(Cc2c[nH]c3ccccc23)NC(=O)OCC(C)C)cc([N+](=O)[O-])c1O (configuration not stated)	none
O=C(Cc1c(O)c2ccccc2[nH]c1=O)NC1CCCCCC1	none
Cc1ncsc1C(=O)O	none
